# Test results as given in PubChem BioAssay AID504848 (National Center for Advancing Translational Sciences (NCATS), 2011).
# Values joined by “and” are separate entries in the source; they are usually repeats but may differ in a detail not shown here. Identical values can stand only once. About 1,400 (61%) of roughly 2,300 compounds were called active. Another 29% or so got no clear call; they are omitted. Calls follow the shape of the dose curve; as a rule, active = well fitted inhibition curve with a large enough effect; inconclusive = small, poorly fitted or top-dose-only effect, or effect the other way; inactive = no such curve, though single readings can be large or run the other way. The set was probably picked from earlier hits. The list shows a part of the results.
# Assay: Confirmation screen for delayed death inhibitors of the malarial parasite plastid, 96 hour incubation; also: nearly all actives have a fitted effect of over 60% in size
# Conditions: P. falciparum luciferase growth in erythrocytes; series mostly up to 28.7 µM; activity change, negative = inhibition: at the top concentration
# Outline: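 Erythrocytes infected with luciferase-expressing P. falciparum (2% hematocrit, 0.1% parasitemia final) in RPMI 1640 with 0.5% Albumax, exposed to compounds 96 h at 37 C, 5% CO2. Growth inhibition read as decreased luciferase luminescence.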
# % is scaled to controls: 0 for no effect and ±100 for the full control effect; potency is read from the fitted curve at half-maximal effect.
SMILES,Potency,"activity change, negative = inhibition"
Cc1cccc(C)c1N1CCN(C(=O)c2ccc3c(c2)OCO3)CC1,12.6 µM (active),–
COc1ccccc1CCC(=O)N1CCN(S(=O)(=O)c2cc(C(F)(F)F)ccc2Cl)CC1,11.2 µM (active),–
CCCN1CCc2c(sc3nc(SCC)n(-c4ccc(OC)cc4)c(=O)c23)C1,0.316 µM (active),–
Cc1c(OC(C)C(=O)NCC2CCC(C(=O)O)CC2)ccc2c1oc(=O)c1ccccc12 (centres undefined),12.6 µM (active),–
O=C1C(=O)c2ccccc2C(O)=C1c1cccc([N+](=O)[O-])c1,10 µM (active),–
COc1ccc(S(=O)(=O)N2CCCN(S(=O)(=O)c3ccc(OC)c(C)c3)CC2)cc1C,12.6 µM (active),–
O=C(c1cccs1)N1N=C(c2ccccc2)CC1c1ccccc1O (centres undefined),2.82 µM (active),–
COC(=O)c1ccc(COc2ccc(-c3nnn(CC(N)=O)n3)cc2)cc1,1.58 µM (active),–
CC(C)OCCCNc1ncnc2c1[nH]c1ccc(F)cc12,4.47 µM (active),–
C=CCn1cccc(/C=C/C(=O)c2ccc(C(C)(C)C)cc2)c1=S,0.794 µM (active),–
c1ccc(SCc2cn(C[C@H]3CC[C@@H]([C@@H]4CC[C@H](Cn5cc(CSc6ccccc6)nn5)O4)O3)nn2)cc1,11.2 µM (active),–
C[C@H](NC(=O)c1nc[nH]c1C(=O)N[C@H](C)c1ccccc1)C(=O)OCc1ccccc1,–,-12.3% (inactive)
CCCc1c(C)c2cccc(C)c2[nH]c1=O,–,-24% (inactive)
COc1ccc(Cl)cc1NC(=O)C1Cc2cc(S(=O)(=O)N3CCCC3)ccc2N1C(C)=O (centres undefined),11.2 µM (active),–
Cc1cccc(/C=C/C(=O)c2ccc(NC3=NCCCS3)cc2)c1,11.2 µM (active),–
CCC1S/C(=N/N=C/c2ccco2)N(Cc2ccccc2C)C1=O (centres undefined),10 µM (active),–
CN(CCNC(=O)C1CCC(=O)N(Cc2cccc(F)c2)C1)CCc1ccccc1 (centres undefined),7.08 µM (active),–
CC1(C)CCSC(/C=C/c2ccccc2)=N1,6.31 µM (active),–
O=C(CC1Sc2ccccc2NC1=O)OCc1cc(=O)oc2cc(O)ccc12 (centres undefined),7.08 µM (active),–
S=c1nc2c(n[nH]1)c1ccccc1n2CCc1ccccc1,12.6 µM (active),–
Cc1ccc(-c2csc(N/N=C/c3ccco3)n2)c(C)c1,14.1 µM (active),–
CCOc1ccc2c(c1)C(N(CCN1CCOCC1)C(=O)Nc1ccccc1)CC(C)(C)O2 (centres undefined),10 µM (active),–
COC(=O)c1cc(=O)n(Cc2cccs2)c(=Nc2ccccc2)s1,–,3.33% (inactive)

SMILES,Potency,"activity change, negative = inhibition"
CCCCNC(=O)c1onc(CSc2cc(C)ccc2C)c1C(=O)O,–,-0.286% (inactive)
O=C(O)c1ccc(/C=N/NC(=O)c2ccc3c(c2)OCCO3)cc1,–,24% (inactive)
O=C(CCl)Nc1cn(-c2ccccc2)nc1-c1ccccc1,11.2 µM (active),–
CC(C)N=C(NS(=O)(=O)c1ccccc1)C(Cl)(Cl)Cl,4.47 µM (active),–
Cc1ncc(CO)c(/C=N/NC(=S)Nc2ccc(F)cc2)c1O,14.1 µM (active),–
Cc1cc2nc3c(=O)[nH]c(=S)[nH]c3nc2cc1NC(=O)C(F)(F)F,14.1 µM (active),–
Fc1ccc(CNc2ccc(N3CCN(Cc4ccccc4)CC3)cc2)cc1,12.6 µM (active),–
CN(C)CCn1c(=O)n(Cc2ccco2)c(=O)c2c3c(sc21)CCCCC3,10 µM (active),–
O=C(COc1ccc(Cl)cc1)NCc1nnc2c3ccccc3c(-c3ccccc3)nn12,12.6 µM (active),–
O=C(CSc1nc(-c2ccco2)cc(C(F)(F)F)n1)Nc1ccccc1C(F)(F)F,12.6 µM (active),–
CCOC(=O)c1cnc2ccccc2c1NCCc1ccc(OC)c(OC)c1,5.01 µM (active),–
CCCCN(CCCC)CCC(O)c1cc2c(Cl)cc(Cl)cc2c2cc(C(F)(F)F)ccc12 (centres undefined),39.8 nM (active) and 20 nM (active),–
CCOC(=O)c1cc(-c2ccc(C)cc2)n(CCC(=O)NCCN(C)C)c1C,10 µM (active),–
Cc1cccc[n+]1CC(=O)Nc1ccc([N+](=O)[O-])cc1,12.6 µM (active),–
COc1ccccc1/C=C/C(=O)/C=C/c1ccccc1O,1 µM (active),–
O=C(NCc1ccccc1)C(c1cccnc1)N(C(=O)c1ccccn1)c1ccccc1F (centres undefined),–,-26.2% (inactive)
CC[C@@H](C)C(NC(=O)OC(C)(C)C)c1cn([C@@H](CCCCNC(=O)OC(C)(C)C)C(=O)N2CCN(C(=O)OC(C)(C)C)CC2)nn1 (some centres undefined),1.26 µM (active),–
COc1ccc(Cl)cc1NC(=O)C(=O)NCc1ccncc1,–,-9.49% (inactive)
Cc1ccc(C(=O)NCC(=O)NCCCc2ccccc2)s1,–,42.3% (inactive)
CCOC(=O)c1ccc2c(c1)n(CC)c(/C=C/N(C)c1ccccc1)[n+]2CC,0.0891 µM (active),–
O=C(NC1CCCC1)C1CC(=O)N(CCc2ccccc2)C1 (centres undefined),–,-58% (inactive)
C=CCNC(=O)c1onc(CSc2ccc(C(C)C)cc2)c1C(=O)O,–,-58.6% (inactive)
OC(c1ccccc1)(c1ccccc1)C1CCN(C(=S)NCCc2ccccc2)CC1,5.01 µM (active),–

SMILES,Potency,"activity change, negative = inhibition"
CCc1ccc(OCCNC(=O)c2ccccc2SCc2ccccc2)cc1,12.6 µM (active),–
COc1ccccc1NC(=S)NCc1cccs1,–,-10.1% (inactive)
Cc1ccc(NC(=O)c2ccc3c(SCC(=O)O)c4c(nc3c2)CCCC4)c(Br)c1,7.94 µM (active),–
CCCC(=O)NC(c1ccccc1)c1c(O)ccc2ccccc12 (centres undefined),4.47 µM (active),–
CSC1=NC(C)(C)C=C(/C=C/c2c(Cl)cccc2Cl)N1,10 µM (active),–
Cc1ccc(OCC(=O)NNc2c3ccccc3nc3ccccc23)cc1,6.31 µM (active),–
CC1CCCCC1NC(=O)/C(C#N)=C/C=C/c1ccccc1[N+](=O)[O-] (centres undefined),4.47 µM (active),–
CCOC(=O)c1ccc(N2N=C(C)/C(=C/C=C/c3ccco3)C2=O)cc1,5.62 µM (active),–
CCCN1CCN(CCCNC(=O)c2cc3c(s2)-c2c(C)cccc2OC3)CC1,12.6 µM (active),–
O=C(C=C=Nc1ccccc1)C(=O)N=C=Cc1ccccc1,7.94 µM (active),–
COc1ccccc1OCC(=O)Nc1ccc(S(=O)(=O)N2CCCCCC2)cc1,12.6 µM (active),–
CC(=O)/C=C1/C(=O)Nc2ccccc21,12.6 µM (active),–
Cc1n[nH]c(=S)n(/N=C/c2ccccn2)c1=O,–,-15.7% (inactive)
O=C(c1ccco1)N1CCN(C2c3ccccc3-c3ccccc32)CC1,12.6 µM (active),–
CCc1ccc(NC2=CC(=O)C(=O)c3ccccc32)cc1,0.447 µM (active),–
CCCCCn1c(=O)c2ccccc2n2c(CCl)nnc12,6.31 µM (active),–
C[C@H]1CN=C2N(CCNC(=O)CCC3CCCCC3)[C@H](Cc3ccc(O)cc3)CN21,6.31 µM (active),–
CCOc1ccc(Cl)cc1C1=CC(=O)C[C@H](c2ccc(OC)cc2)C1,12.6 µM (active),–
COc1ccc(CN2CCN(C(=O)CCC(=O)Nc3nnc(C4CCCCC4)s3)CC2)cc1F,10 µM (active),–
O=C(N/N=C/C(Cl)=C\c1ccccc1)c1cccs1,4.47 µM (active),–
N#Cc1ccc(Oc2ccc(-c3nc4ccccc4nc3-c3ccccc3)cc2)cc1C#N,0.708 µM (active),–
Cc1ccc(CN(Cc2ccccn2)C(=O)Nc2ccc(C)c(C)c2)cc1,15.8 µM (active),–
CCCCCNc1nc2sc3c(c2c(=O)n1-c1cccc(Cl)c1)CCN(C)C3,2.24 µM (active),–

SMILES,Potency,"activity change, negative = inhibition"
COc1cccc(NC(=O)[C@H](Cc2c[nH]c3ccccc23)NC(=O)[C@@H]2Cc3ccccc3CN2)c1,12.6 µM (active),–
Cc1cc2nsnc2c(S(=O)(=O)N2CCN(C)CC2)c1C,–,27.1% (inactive)
CCCc1cc(=O)n2nc(N3CCC(C(=O)NCc4ccc(C)o4)CC3)sc2n1,8.91 µM (active),–
Cc1cccc(N(Cc2ccccc2)C(=O)CSC(C)C(=O)Nc2cc(C)on2)c1 (centres undefined),8.91 µM (active),–
CCO[C@H]1OC(C(=O)N2CCN(Cc3ccc4c(c3)OCO4)CC2)=C[C@@H](c2ccc(C(F)(F)F)cc2)[C@@H]1CCCO,2 µM (active),–
CCCSc1nc2c(cnn2-c2ccccc2)c(=O)[nH]1,–,-11.6% (inactive)
COc1ccc(Cl)cc1NC(=O)C(C)NC(c1ccccc1)c1ccccc1 (centres undefined),5.62 µM (active),–
C/C(=C\C(=O)OCCCCCCCCC(=O)O)C[C@@H]1OC[C@H](C[C@@H]2O[C@H]2[C@@H](C)[C@H](C)O)[C@@H](O)[C@H]1O,0.501 µM (active),–
COc1ccc(NC(=O)[C@H](Cc2c[nH]c3ccccc23)NC(=O)[C@@H]2Cc3ccccc3CN2)cc1,6.31 µM (active),–
COc1ccc(NC(=S)N(CCCN2CCCCCC2)Cc2cccs2)cc1,11.2 µM (active),–
O=C(CCl)Nc1cccc2ncccc12,3.55 µM (active),–
O=S(=O)(NCC(O)c1ccccc1)c1cc(Cl)sc1Cl (centres undefined),–,14.6% (inactive)
COc1ccc(Cn2c(-c3ccc(Br)cc3)c[n+]3ccccc23)cc1,0.562 µM (active),–
Cc1ccccc1OCC(=O)NCCC1=CCCCC1,–,-19.1% (inactive)
COCCn1c(C)cc(C(=O)CSc2cc(C)c3ccc(OC)cc3n2)c1C,17.8 µM (active),–
Cc1ccc(NS(=O)(=O)c2ccc(-c3cnc(C4CC4)o3)cc2)c(C)c1,7.08 µM (active),–
COc1ccc2cc3cc(C(=O)Nc4ccc5c(c4)OCO5)oc3nc2c1,0.891 µM (active),–
C/C(=C\C(=O)c1ccncc1)Nc1ccccc1O,15.8 µM (active),–
Cc1cccc(CSc2cccc3cccnc23)c1,12.6 µM (active),–
Cc1ccc(Nc2nc(NCc3ccco3)c3ccccc3n2)cc1,2 µM (active),–
